In PubChem BioAssay AID540259 (Broad Institute, 2011):
Entries with a potency or affinity are not part of this list. Calls of active or inactive are those of the source.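 The calls were made as follows: active = cell killing, meaning signal decrease, with fitted half-maximal dose at or below ten times the top valid tested dose; inconclusive = poor fit, or flat curve with 30 to 70% signal loss; inactive = the rest.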

Assay: HeLa cell cytotoxicity, dose response, cytotoxicity control for MITF activator project, CellTiter-Glo luminescence, cherry-pick samples (AID 540259)
Settings: HeLa viability, CellTiter-Glo ATP luminescence, 24 h; series mostly up to 35 µM

CCS(=O)(=O)Nc1ccc(C(=O)NCCSc2ccccc2)cc1
outcome: inactive

Cn1ccs/c1=N\C(=O)Nc1ccccc1
outcome: inactive

C/C(=C\C(=O)c1cccnc1)Nc1ccc(C)c(C)c1
outcome: inactive

CC(NC(=O)c1cc(COc2ccccc2)on1)c1nccs1 (configuration not stated)
outcome: inactive

CC1CCc2sc(C(=O)Nc3ccc(C(N)=O)cc3)cc2C1 (configuration not stated)
outcome: inactive

O=C1c2ccccc2C(=O)N1CCc1c[nH]c2ccccc12
outcome: inactive

COc1ccc(C(=O)NCCn2ccc3ccccc32)cc1
outcome: inactive

O=C(Nc1ccc2oc(-c3ccccc3)nc2c1)c1cccnc1
outcome: inactive

FC(F)(F)c1cnc(-c2cnc(-c3cccnc3)nc2)c(Cl)c1
outcome: inactive

Cc1ccc(NC(=O)CC(=O)c2ccccc2)cc1C
outcome: inactive

O=C(c1noc2c1CCCC2)N1CCc2ccccc2C1
outcome: inactive

COc1ccc(/C(C)=N/Nc2nncc3ccccc23)cc1
outcome: inactive

CCCCN(C(=O)Cc1cccs1)c1nnc(-c2cccnc2)s1
outcome: inactive

Cc1nc2ccc(NC(=O)Cc3c(F)cccc3Cl)cc2s1
outcome: inactive

CCCn1nnc(NC(=O)c2ccc(-c3ccccc3)cc2)n1
outcome: inactive

COc1ccc(C(=O)CN2Cc3ccccc3C2=N)cc1
outcome: inactive

O=C(CC(Nc1ccccc1)C(=O)O)c1ccccc1 (configuration not stated)
outcome: inactive

Cc1ccc(CSc2ccc(-c3cccs3)nn2)cc1
outcome: inactive

CCS(=O)(=O)N1Cc2ccccc2CC1C(=O)NCc1cccc(OC)c1 (configuration not stated)
outcome: inactive

COc1ccc(-c2cc(C(=O)Nc3ccccc3F)on2)cc1
outcome: inactive

O=S(=O)(c1cccs1)N1CCCc2cccc(O)c21
outcome: inactive

Clc1ccc(C#Cc2cccnc2)cc1
outcome: inactive

O=c1nc(/C=C/c2ccc(O)c(O)c2)oc2ccccc12
outcome: inactive

COc1cccc(CNc2nc3ccccc3n2C)c1O
outcome: inactive

CCc1ccc(OC(=O)Nc2ccccc2)cc1
outcome: inactive

COc1ccc(C2Nc3ccccc3C(=O)N2c2ccc(C)cc2)cc1Cn1nnc2ccccc21 (configuration not stated)
outcome: inactive

Clc1ccc(-c2nc(C3CCCCC3)no2)cc1
outcome: inactive

c1ccc(-c2ccc3[nH]ccc3c2)cc1
outcome: inactive

Oc1[nH]c2ccccc2c1C=Nc1ccccc1
outcome: inactive

O=C(O)c1ccc(/C=C/c2ccc3cccc(O)c3n2)cc1
outcome: inactive

c1ccc(-c2nc3ccccc3[nH]2)cc1
outcome: inactive

CC(=O)Nc1nnc(COc2ccc(Cl)cc2)s1
outcome: inactive

O=C(Nc1ccc(F)cc1Cl)c1ccc2c(=O)n3c(nc2c1)CCC3
outcome: inactive

Cc1ccc(Nc2nc(CSc3n[nH]c(N)n3)cs2)cc1
outcome: inactive

Cc1ccccc1-c1nc2cc(Cl)ccc2o1
outcome: inactive

O=C(NCc1ccccn1)Nc1ccc(Br)cc1Cl
outcome: inactive

C/C(=N/NC(=O)c1ccncc1)c1ccc(NC(=O)c2ccc(Cl)cc2Cl)cc1
outcome: inactive
